The results in this text go back to PubChem BioAssay.

Active and inactive are the calls of the source. Unless noted, how the calls were made is not given here.

The nature of test [1]: anti-His antibody binders, primary screen, artefact control for SMM control protein annotation, biochemical, small-molecule microarray, 635 nm fluorescence (AID 1128).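 Further: score merges feature fluorescence with signal-to-noise for each printed compound spot.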 Particulars: anti-His Alexa647 antibody binding, higher = more signal.
For test [2], the system named is Human papillomavirus type 1a E7 protein (residues 1-88). Description: HPV1a E7 small-molecule binders, primary screen, biochemical, small-molecule microarray, residues 1-88, 635 nm (AID 1129). Particulars: small-molecule microarray binding, fluorescence 635 nm; higher = more signal.
Test [3] concerns the target Focal adhesion kinase 1 (Homo sapiens) (UniProt Q05397). In words: small-molecule microarray binders of FAK, primary screen, biochemical, 635/667 nm fluorescence, BSA, DTT (AID 1130).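 Further: composite of spot emission at 667 nm and signal to noise over triplicate slides.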 Particulars: PTK2 binding, 635 nm fluorescence, higher = more signal.
For test [4], the system named is Fibrinogen (Alexa647-labelled). In words: fibrinogen binders on compound microarrays, profiling panel, artefact control for SMM control-protein annotation, biochemical, small-molecule microarray, 635/667 nm fluorescence (AID 1131).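 Further: z-score merges 667 nm fluorescence with per-spot signal-to-noise over triplicate slides.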 Conditions: fibrinogen-A647 binding fluorescence, higher = more signal.
Test [5] deals with Follistatin (Homo sapiens) (UniProt P19883). Description: follistatin binders on small-molecule microarrays, primary screen, biochemical, small-molecule microarray, 635/667 nm fluorescence (AID 1132). Particulars: FST binding, 635 nm fluorescence, higher = more signal.
Test [6] concerns the target Fibroblast growth factor 2 (Homo sapiens) (UniProt P09038). Description: FGF2 binders on small-molecule microarrays, primary screen, biochemical, small-molecule microarray, 635/667 nm fluorescence (AID 1133). Conditions: small-molecule microarray binding, FGF2, fluorescence 635/667; higher = more signal.
Test [7] can be described thus: mitochondrial membrane potential change in A549 cells, profiling panel, cell-based, JC-1 fluorescence, basal, 24 h, 100 nL (AID 1138).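 Further: A549 lung adenocarcinoma cells under basal conditions with no added stimulus; test concentration not given here.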 Particulars: higher = more signal.
Test [8] has as its system Lefty1. Description: Lefty1 binders on small-molecule microarrays, primary screen, biochemical, small-molecule microarray, 635/667 nm fluorescence (AID 1139). Conditions: small-molecule microarray binding, fluorescence 635/667; higher = more signal.
The subject of test [9] is wheat germ agglutinin (Triticum aestivum), Alexa647-labelled. In words: wheat germ agglutinin binders on compound microarrays, profiling panel, artefact control for SMM control-protein annotation, biochemical, small-molecule microarray, 635/667 nm fluorescence (AID 1140).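 Further: score merges 667 nm feature emission with signal to noise over triplicate slides.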 Particulars: WGA-A647 binding, 635 nm fluorescence, higher = more signal.
For test [10], the target named is Luciferin 4-monooxygenase (Photinus pyralis) (UniProt P08659). Description: firefly luciferase enzyme inhibitors, primary screen, biochemical, luminescence, purified enzyme, 2006 set (AID 1141).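 Further: cell-free assay with purified firefly luciferase at 100 ng per well in PBS; test concentration not given here.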 Particulars: SteadyGlo luminescence, 30 min, higher = more signal, called active from +8 up or from −8 down.
Test [11] concerns Wnt5a (protein binding on small-molecule microarray). In words: Wnt5a binders on small-molecule microarray, primary screen, biophysical, 635/667 nm fluorescence (AID 1142).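 Further: fluorescence read at 667 nm with signal to noise per printed feature.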 Conditions: 635 nm fluorescence, higher = more signal.
The nature of test [12]: cell viability in Huh7 cells, primary screen, cytotoxicity control for HCV replication inhibitor project, CellTiter-Glo luminescence, basal, 48 h (AID 1143).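 Further: Huh7 hepatoma cells carrying a hepatitis C replication reporter with no stimulus; test concentration not given here.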 Conditions: Huh7 HCV replicon, higher = more signal, called active from +8 up or from −8 down. Background: Cellular ATP, detected with luciferase, serves as a proxy for viable cell number.
A short description of test [13]: P. aeruginosa biofilm formation inhibitors, primary screen, PAO1 strain, BacTiter-Glo luminescence, LB-PBS (AID 1144). Particulars: 12 h, higher = more signal.
Test [14] in a line: CREB reporter modulators without forskolin, primary screen, cell-based, PC12, CRE-LacZ reporter, unstimulated (AID 1145). Particulars: no forskolin, luminescence, 4.5 h, higher = more signal, called active from +8 up or from −8 down.
Test [15] is described as follows: CREB reporter modulators under forskolin, primary screen, cell-based, PC12, CRE-LacZ reporter, forskolin-stimulated (AID 1146).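 Further: PC12 cells with 6xCRE LacZ reporter stimulated by forskolin 10 µM; beta-galactosidase reporter signal reflecting CREB driven transcription.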 Conditions: luminescence, 4.5 h, higher = more signal, called active from +8 up or from −8 down.
The target of test [16] is Streptavidin (Streptomyces avidinii) (UniProt P22629). In words: streptavidin binders on small-molecule microarray, primary screen, artefact control for SMM compound annotation, biophysical, 635/667 nm fluorescence (AID 1147).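 Further: signal reflects streptavidin binding to arrayed compounds as a control protein.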 Particulars: streptavidin binding, higher = more signal.
A short description of test [17]: small-molecule binders of probe aInhba, primary screen, biochemical, small-molecule microarray, 635/667 nm fluorescence (AID 1148).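 Further: score merges 667nm spot fluorescence with signal-to-noise for antibody binding to printed compounds.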 Conditions: higher = more signal.
The target in test [18] is Torsin-1A (Homo sapiens) (UniProt O14656). Description: torsin A binders from cell lysate, primary screen, small-molecule microarray, wild-type, 635/667 nm (AID 1149). Conditions: COS7 hTOR1A-WT lysate, 635 nm fluorescence, higher = more signal.
The target is the same in test [19]. In words: small-molecule binders of mutant TOR1A in lysate, primary screen, cell lysate, small-molecule microarray, COS7 lysate, 635/667 nm fluorescence (AID 1150).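 Further: score pools 667 nm emission and signal to noise measuring lysate protein binding.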 Particulars: COS7 hTOR1A mutant lysate, 635 nm fluorescence, higher = more signal.
Test [20] concerns Sonic hedgehog protein (Shh). Description: small-molecule binders of Shh protein, primary screen, biochemical, small-molecule microarray, 635/667 nm fluorescence (AID 1151).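 Further: Shh protein binding to compounds spotted on small-molecule microarray slides; score combines spot fluorescence intensity with signal-to-noise across triplicate slides.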 Conditions: small-molecule microarray binding, 635 nm fluorescence; higher = more signal.

Chain of Luciferin 4-monooxygenase (Photinus pyralis) (P08659 whole entry, looked up): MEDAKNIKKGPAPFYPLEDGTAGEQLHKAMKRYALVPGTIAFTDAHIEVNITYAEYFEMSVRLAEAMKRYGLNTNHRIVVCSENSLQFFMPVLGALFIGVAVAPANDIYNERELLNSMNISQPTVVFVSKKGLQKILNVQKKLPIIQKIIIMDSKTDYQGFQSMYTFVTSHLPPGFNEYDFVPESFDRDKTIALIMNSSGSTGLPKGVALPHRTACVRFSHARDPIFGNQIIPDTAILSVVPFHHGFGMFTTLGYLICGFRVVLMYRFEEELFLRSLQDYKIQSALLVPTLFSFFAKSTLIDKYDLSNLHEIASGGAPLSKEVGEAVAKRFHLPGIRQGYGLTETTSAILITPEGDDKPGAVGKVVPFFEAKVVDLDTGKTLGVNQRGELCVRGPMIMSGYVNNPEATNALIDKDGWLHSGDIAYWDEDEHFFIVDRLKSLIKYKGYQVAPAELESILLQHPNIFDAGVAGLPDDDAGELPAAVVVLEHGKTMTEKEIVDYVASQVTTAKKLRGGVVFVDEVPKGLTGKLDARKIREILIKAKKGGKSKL
Chain of Follistatin (Homo sapiens) (P19883 whole entry, looked up): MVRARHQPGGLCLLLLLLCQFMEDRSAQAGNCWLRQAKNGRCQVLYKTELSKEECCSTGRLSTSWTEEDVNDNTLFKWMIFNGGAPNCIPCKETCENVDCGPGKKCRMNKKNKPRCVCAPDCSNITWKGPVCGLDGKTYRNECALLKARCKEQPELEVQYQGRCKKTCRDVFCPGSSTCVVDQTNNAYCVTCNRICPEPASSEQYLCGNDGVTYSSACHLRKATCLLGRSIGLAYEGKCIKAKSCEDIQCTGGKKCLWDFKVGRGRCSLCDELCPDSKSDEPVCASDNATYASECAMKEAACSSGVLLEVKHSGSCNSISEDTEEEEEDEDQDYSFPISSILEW
Chain of Streptavidin (Streptomyces avidinii) (P22629 whole entry, looked up): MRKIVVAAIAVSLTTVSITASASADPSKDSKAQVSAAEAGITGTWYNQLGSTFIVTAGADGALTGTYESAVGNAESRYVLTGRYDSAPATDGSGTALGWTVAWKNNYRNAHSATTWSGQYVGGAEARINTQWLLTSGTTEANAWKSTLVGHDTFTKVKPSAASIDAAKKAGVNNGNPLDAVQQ
Chain of Fibroblast growth factor 2 (Homo sapiens) (P09038 whole entry, looked up): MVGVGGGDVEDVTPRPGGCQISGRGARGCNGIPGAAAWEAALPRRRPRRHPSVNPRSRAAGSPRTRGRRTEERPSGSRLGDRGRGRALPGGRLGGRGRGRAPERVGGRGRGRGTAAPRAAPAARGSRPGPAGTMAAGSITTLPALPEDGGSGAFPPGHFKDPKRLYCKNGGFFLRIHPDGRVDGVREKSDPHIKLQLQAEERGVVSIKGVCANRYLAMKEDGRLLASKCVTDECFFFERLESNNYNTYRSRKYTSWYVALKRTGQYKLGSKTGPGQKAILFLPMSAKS
Chain of Torsin-1A (Homo sapiens) (O14656 whole entry, looked up): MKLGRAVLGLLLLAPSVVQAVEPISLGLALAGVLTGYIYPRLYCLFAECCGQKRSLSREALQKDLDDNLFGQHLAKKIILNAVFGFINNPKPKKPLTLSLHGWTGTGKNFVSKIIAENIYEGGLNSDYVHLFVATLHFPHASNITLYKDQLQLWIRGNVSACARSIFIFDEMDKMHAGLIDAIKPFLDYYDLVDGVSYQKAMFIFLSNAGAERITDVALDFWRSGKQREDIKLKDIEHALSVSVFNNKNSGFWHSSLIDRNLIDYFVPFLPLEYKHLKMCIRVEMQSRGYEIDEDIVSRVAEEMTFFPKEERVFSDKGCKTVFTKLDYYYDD
Chain of Focal adhesion kinase 1 (Homo sapiens) (Q05397 whole entry, looked up): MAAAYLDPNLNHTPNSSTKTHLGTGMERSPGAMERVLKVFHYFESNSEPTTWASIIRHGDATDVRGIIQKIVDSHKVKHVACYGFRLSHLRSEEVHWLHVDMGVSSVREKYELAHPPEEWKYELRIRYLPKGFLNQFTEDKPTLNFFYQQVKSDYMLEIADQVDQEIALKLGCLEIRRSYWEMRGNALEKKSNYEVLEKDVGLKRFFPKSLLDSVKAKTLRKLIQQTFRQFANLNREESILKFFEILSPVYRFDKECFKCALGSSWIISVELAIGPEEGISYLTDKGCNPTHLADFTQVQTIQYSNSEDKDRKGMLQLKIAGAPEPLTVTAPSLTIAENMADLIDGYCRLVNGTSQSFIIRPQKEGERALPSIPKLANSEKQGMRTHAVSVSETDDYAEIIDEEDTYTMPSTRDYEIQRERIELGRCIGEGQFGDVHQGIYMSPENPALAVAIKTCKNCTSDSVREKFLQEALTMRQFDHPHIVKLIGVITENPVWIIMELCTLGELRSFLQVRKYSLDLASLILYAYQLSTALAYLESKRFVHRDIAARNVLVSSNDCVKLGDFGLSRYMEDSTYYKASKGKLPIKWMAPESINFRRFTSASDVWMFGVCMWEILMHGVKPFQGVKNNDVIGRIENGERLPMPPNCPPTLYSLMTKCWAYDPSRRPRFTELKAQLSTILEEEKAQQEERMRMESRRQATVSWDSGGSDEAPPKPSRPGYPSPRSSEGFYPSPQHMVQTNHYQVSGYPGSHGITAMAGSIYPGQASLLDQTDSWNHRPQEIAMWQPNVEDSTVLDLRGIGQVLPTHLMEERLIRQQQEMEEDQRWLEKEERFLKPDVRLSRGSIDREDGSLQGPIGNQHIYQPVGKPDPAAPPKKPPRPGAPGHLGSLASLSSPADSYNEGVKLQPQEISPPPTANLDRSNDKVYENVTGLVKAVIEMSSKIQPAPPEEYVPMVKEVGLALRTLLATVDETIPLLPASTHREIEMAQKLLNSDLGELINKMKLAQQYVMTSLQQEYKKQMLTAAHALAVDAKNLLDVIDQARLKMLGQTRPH

Turning to `[N-]=[N+]=NCc1ccccc1[C@@H]1OC(c2ccc(OCCCO)cc2)=N[C@]1(Cc1ccccc1N=[N+]=[N-])C(=O)N1CCOCC1`, the composite z-score in [1] amounted to 2.12; in test [2] it was 1.27; in test [3], 0.536; in [4] it was 0.857; in test [5], 1.31; in test [6] it was 1.66. In addition, the composite z-score is -0.207 in [8]; 1.13 in test [9]; 1.11 in [11]; 1.57 in test [16]; 0.636 in [17]; 0.308 in [18]. For the same compound, the composite z-score in [19] was 0.898; in test [20], -0.284. The z-score is 1.28 in [7]; -1.52 (inactive) in [10]; -1.61 (inactive) in test [12]; 0.103 (inactive) in test [13]; 1.78 (inactive) in test [14]; -0.514 (inactive) in [15].
Regarding `CCOC(=O)C[C@H]1[C@H](OC(=O)Cc2ccc3c(c2)OCO3)[C@@H](NC(=O)c2ccc(-c3ccccc3)cc2)c2cc(OCCCO)ccc2N1C(=O)Cc1ccc(OC)cc1`, the composite z-score came out at 0.0923 in test [1]; 0.516 in test [2]; 0.165 in [3]; 0.872 in [4]; 0.518 in [5]; 0.28 in test [6]. Also, the composite z-score in test [8] is 0.475; in test [9], 0.415; in test [11], 0.267; in test [16], 0.0687; in test [17] it was -0.0754; in test [18], 0.0816. The composite z-score in test [19] was 0.394; in [20], 0.965. Further, the z-score in test [7] is 1.24; in test [10], -1.11 (inactive); in test [12], -0.921 (inactive); in [13], -0.304 (inactive); in [14], 6.24 (inactive); in test [15] it was 0.0489 (inactive).
As to `C=CCOC(=O)[C@H]1[C@@H]2C(=O)O[C@@H](c3ccccc3)[C@@H](c3ccccc3)N2[C@@H](c2ccc(OCCOC(=O)[C@@H]3C[C@@H]4C(=O)N[C@@H](CCCC[N+](C)(C)C)C(=O)N4[C@@H]3c3ccc(O)cc3)cc2)[C@]12C(=O)Nc1ccccc12`, the composite z-score was 1.46 in test [1]; 1.2 in test [2]; 0.877 in test [3]; 0.583 in [4]; 1.26 in [5]; 1.51 in test [6]. Further, the composite z-score was 1.18 in test [8]; 0.494 in test [9]; 0.444 in test [11]; -0.0862 in [16]; -0.0494 in [17]; 1.67 in test [18]. The composite z-score came out at 1.23 in [19] and 2.06 in test [20]. Besides, the z-score in [7] was -0.849; in test [10] it was -2.95 (inactive); in test [12] it was -2.47 (inactive); in test [13] it was -1.19 (inactive); in [14] it was -1.07 (inactive); in test [15], -1.48 (inactive).
As to `[N-]=[N+]=Nc1ccccc1C[C@]1(C(N)=O)N=C(c2ccc(OCCCO)cc2)O[C@H]1c1ccccc1`, the composite z-score in test [1] is 2.45; in test [2], 1.2; in test [3], -0.155; in [4], 1.01; in [5], 0.371; in test [6] it was -0.768. For the same compound, the composite z-score in [8] was -0.364; in test [9], 1.23; in test [11], 0.498; in test [16], 0.665; in [17], 0.0516; in test [18], 0.644. The composite z-score was -0.0736 in [19] and -1.98 in [20]. Moreover, the z-score in test [7] is 0.518; in test [10], -1.53 (inactive); in [12], -2.27 (inactive); in [13], -0.726 (inactive); in [14], 1.31 (inactive); in test [15] it was -0.723 (inactive).
As to `COCCOC(=O)N1C(=O)[C@@]2(c3cc(C#CCCO)ccc31)[C@H](C(=O)N1CCN(c3ncccn3)CC1)[C@H]1C(=O)O[C@H](c3ccccc3)[C@H](c3ccccc3)N1[C@@H]2c1ccccc1OCCO`, the composite z-score is 0.475 in test [1]; 1.23 in test [2]; 0.868 in test [3]; 0.972 in test [4]; 1.35 in test [5]; 0.821 in test [6]. Further, the composite z-score is 0.828 in test [8]; 1.04 in [9]; 0.0536 in test [11]; 1.08 in test [16]; -0.0983 in test [17]; 0.259 in [18]. The composite z-score in test [19] amounted to 0.829; in test [20] it was 0.842. In addition, the z-score is -0.778 in [7]; 1.23 (inactive) in test [10]; -2.42 (inactive) in test [12]; -0.173 (inactive) in [13]; -0.698 (inactive) in [14]; -0.228 (inactive) in [15].
